From PubChem BioAssay AID2314 (National Center for Advancing Translational Sciences (NCATS), 2010) come the findings set out here.

Where “and” joins values, the source holds several entries; their conditions need not be identical. Equal values may be shown once. The campaign covered roughly 300,000 compounds. About 37,000 (12%) were called active. The full list was thinned out, with actives kept by preference. Values without a mark were called inactive. No stated cut-off is given here; in the data, active means max response mostly above about 13% (no sharp cut-off); inactive means mostly below about 14%.

The assay can be described thus: Cycloheximide Counterscreen for Small Molecule Inhibitors of Shiga Toxin. Further: read at 38.3 µM for the half of the compounds with a filed dose; 0% is about no effect. As to conditions: cell reporter, cycloheximide protein synthesis inhibition counterscreen; stronger effect = higher value. A general note: The purpose of a counterscreen is to sort out artefacts and off-target activity.
Regarding `CCOc1ccc(N(CC(=O)NCCc2ccc(F)cc2)S(=O)(=O)c2ccccc2)cc1`, the max response is 0.706%.

On to `COc1ccc(NC(=O)c2cn(-c3ccccc3)nc2SC)cc1`, for which the max response was 15.2% (active). Then `CCCNC(=O)CCc1c(C)nc2c(c(C)nn2-c2ccccc2)c1C`, with -1.68%; and `Cc1cccc2nc(CSc3nc4[nH]ncc4c(=O)n3-c3cccc(Cl)c3)cc(=O)n12`, with 1.41%. With `COc1cccc(OCC(O)CNC(=O)c2oc3c(C)c(C)ccc3c2C)c1` (stereo not given), the max response was -4.29%. With `O=C(Cn1cnc2cc([N+](=O)[O-])ccc2c1=O)NC(=O)NCc1ccccc1`, the max response was 5.35%. For `COc1ccc(-c2csc3nc(-c4ccccc4F)oc(=O)c23)cc1OC` the value was -1.13%.

Regarding `CCOC(=O)N1CCN(Cc2nc(N)nc(Nc3ccc(C)cc3)n2)CC1`, the max response is 5.78%. Then `O=S(=O)(c1ccc(Br)c2ccccc12)N1CCOCC1`, with -2.9%; and `Cc1cc(O)c(C2(O)C(=O)Nc3ccccc32)cc1C` (stereo not given), with -3.78%; and `O=C(COc1cccc(F)c1)Oc1ccc(C(=O)c2ccccc2)cc1`, with 15.6%. Then `CCC(=O)c1cn(CCOc2ccccc2OC)c2ccccc12`, with 3.68%; and `Brc1ccc2ncnc(NCc3cccnc3)c2c1`, with 8.06%. Then `Cc1cc2c(=O)n(CC(=O)NCC(=O)Nc3ccc(C(C)C)cc3)cnc2s1`, with -5.28%. Take `Cc1ccc(CNC(=O)Cn2c(=O)c3sccc3n(Cc3cccc([N+](=O)[O-])c3)c2=O)cc1`: the max response is 3.82%. Regarding `COc1ccccc1N1CCN(/N=C/c2ccc(O)cc2O)CC1`, the max response was 20% (active). Then `O=C(c1ccccc1)c1ccc(C(=O)N2CCN(c3ccccc3)CC2)cc1`, with 11.3%; and `Cc1ccc(-n2[nH]c(C)c(/C=N/NC(=O)c3cccc([N+](=O)[O-])c3)c2=O)cc1C`, with 34.1% (active). For `Cc1cccc(C)c1NC(=O)CNC(=O)Cc1ccc(Br)cc1` the value was -2.02%; for `Cc1cc(F)ccc1NC(=O)C(C)n1c2ccccc2c2nc(=O)cc(C)n21` (stereo not given), -0.783%; for `Cc1ccc(C)c(Cn2cnc3c(oc4ccccc43)c2=O)c1`, 20.1% (active). On to `COCCCNC(=O)/C(C#N)=C/c1c(N2CCCCCC2)nc2ccccn2c1=O`, for which the max response was 5.95%. For `Cc1ccc(NC(=O)Cn2c(=O)n(CCC(=O)NC3CCN(Cc4ccccc4)CC3)c(=O)c3ccccc32)cc1`, the max response is -1.8%. Consider `Cc1ccc(NC(=O)CC(=O)Nc2ccc(C)cc2)cc1`, for which the max response is -2.02%. As for `COCc1cc(C)nc(SCC(=O)Nc2cccc(C)c2)c1C#N`, the max response is 5.77%. For `CCCCCC(O)(CCN1CCCCC1)c1ccccc1` (stereo not given) the value was -2.5%; for `COC(=O)c1ccc(CN2CCCC(C(=O)Nc3cccc(-n4cnnn4)c3)C2)cc1` (stereo not given), -1.47%.

Turning to `Cc1ccccc1OCC(=O)Nc1ccc(S(=O)(=O)N2CCOCC2)cc1`, the max response is 4.38%. Then `C=CCOc1cccc(C2NC(=O)c3ccccc3O2)c1` (stereo not given), with 11.8%; and `O=C(Cn1cc(C(=O)C2CC2)c2ccccc21)Nc1ccccc1Cl`, with -7.35%; and `Cc1ccc(NC(=O)CN2CCC3(O)CCCCC3C2c2ccc3c(c2)OCO3)c(C)c1` (stereo not given), with -2.23%. For `C=CCN(c1ccc(C(N)=O)cc1)S(C)(=O)=O` the value was -1.24%; for `COc1ccc(CSc2nnnn2-c2ccc(C(=O)O)cc2)cc1`, -3%; for `N#CCSc1nc(-c2ccccc2)nc2ccc(F)cc12`, -2.28%. For `COc1c(O)cc2oc(-c3ccc(O)c(O)c3)cc(=O)c2c1O` the value was 43% (active) and 45.2% (active). For the compound `COc1ccc(C(=O)NC(=S)NC2CCCCC2)cc1`, the max response is 72.8% (active).

Take `CCCCNS(=O)(=O)c1ccc2nc(SCC(=O)Nc3cc(C)cc(C)c3)[nH]c2c1`: the max response is -6.32%. For `O=C(NCc1ccccn1)c1cnc2sccn2c1=O`, the max response is -2.63%. For `COC(C[C@@H](O)[C@H](C)[C@H](O)COCc1ccccc1)OC` the value was 5.98%. On to `COc1ccc(NS(=O)(=O)c2cc(NC(=O)/C=C/c3cc(OC)c(OC)c(OC)c3)ccc2N2CCCCC2)cc1`, for which the max response was -2.53%.

`Cc1cccc(C)c1NC(=O)COC(=O)c1ccccc1O`: the max response is -0.421%. As for `CC(C)(C)OC(=O)NNc1c2ccccc2nc2ccccc12`, the max response was 11.3% (active). On to `Cc1cccc(OCCNC(=S)NC(=O)c2cccnc2)c1`, for which the max response is -2.88%. Then `COc1ccc(-c2ccnc(SCC(=O)N3CCOCC3)n2)cc1`, with 2.08%. Take `COc1cc(/C=N/NC(=O)CCc2n[nH]c(=O)[nH]c2=O)ccc1O`: the max response is -0.284%. Then `COc1ccc(C)cc1Nc1nc(C)nc2c1oc1ccccc12`, with -2.13%; and `CN(C(=O)COc1ccccc1)c1nnc(-c2ccncc2)s1`, with -3.07%; and `COc1cc(NC(=O)Nc2ccc(C)cc2)cc([N+](=O)[O-])c1`, with 24%. As to `COC(=O)c1ccc(S(=O)(=O)N2CCc3ccccc3C2)cc1`, the max response is -0.876%. `COc1ccc(NC(=O)COc2ccc(C(=O)c3ccc(F)cc3)cc2)cc1S(N)(=O)=O`: the max response is -1.97%. `COc1cc(C2C3=C(CCCC3=O)OC3=C2C(=O)CCC3)ccc1OCC(=O)Nc1ccccc1`: the max response was 4.65%. For `Cc1ccc2[nH]cc(CCNC(=O)c3ccc([N+](=O)[O-])cc3)c2c1` the value was 0.0509%; for `COc1ccc(C(=O)NC(=S)Nc2ccc(N3CCCC3)cc2)cc1OC`, -0.974%; for `COc1ccc(-c2cc3n(n2)CCc2nc4ccccc4n2-3)cc1`, 9.75% (active).

`Cc1cc(Cl)c(S(=O)(=O)Nc2ccc3c(c2)OCCO3)cc1OCC(N)=O`: the max response is 40.8% (active).

Take `Cc1ccccc1OCC(=O)Nc1nc(C)c(C(=O)N(C)C)s1`: the max response was 7.85%. Regarding `CCOc1ccc(OCc2ccc(C(=O)Nc3cccc(C)n3)o2)cc1`, the max response is 21.2% (active). Then `CC(C)(C)OC(=O)N1CCC(C(=O)NNC(=O)c2ccc(Cl)cc2Cl)CC1`, with 1.42%; and `COc1cccc(NC(=O)c2nn(-c3ccc(OC)cc3OC)c(=O)c3ccccc23)c1`, with -9.73%. For `COc1ccc(S(=O)(=O)NC(C)C(=O)NCc2ccncc2)cc1Cl` (stereo not given) the value was -5.01%. `CC(NC(=O)COc1ccc(-c2ccccc2)cc1)C1CCCO1` (stereo not given): the max response was 1.81%. `O=C(COc1ccc2ccc(=O)oc2c1)NCC(O)c1ccccc1` (stereo not given): the max response was -10.7%. Then `CCOc1ccccc1N1C(=O)CC(Sc2nccc(C)n2)C1=O` (stereo not given), with 0.743%. Then `CCOc1ccc(NC(=O)Nc2cc(C)ccc2OC)cc1`, with 25.4% (active); and `COc1cc2ccccc2cc1C(=O)N(CCN(C)C)c1nc2c(F)cccc2s1`, with -3.64%; and `CC(C)N(Cc1nc(-c2ccc3c(c2)OCO3)no1)CC1CCC(=O)N1` (stereo not given), with 1.08%. For `CCN(CC)C(=O)C(=O)c1cn(CC(=O)NCc2ccc3c(c2)OCO3)c2ccccc12` the value was -2.04%; for `CN1C(=O)/C(=C/C=C2\SCCN2C)OC1=S`, 37.4% (active). On to `O=C1c2cccc3c([N+](=O)[O-])ccc(c23)C(=O)N1CC1CCCO1` (stereo not given), for which the max response was 20%. Then `COCCN(CCOC)S(=O)(=O)c1ccc(/C(O)=C(\C#N)c2nc3ccccc3[nH]2)cc1`, with 12.2% (active).

As for `O=C1COc2ccc(C(=O)COC(=O)C3CC(O)CN3S(=O)(=O)c3ccc(Cl)cc3)cc2N1` (stereo not given), the max response is -1.44%. In the case of `COc1ccccc1/C=C/C1=NC(=C\N(C)C)/C(=O)O1`, the max response is 10.1% (active). With `Cc1cc(Cl)c2oc(C(=O)N3CCC(O)(c4ccccc4)CC3)c(C)c2c1`, the max response was 4.04%. For `COc1ccccc1S(=O)(=O)c1c(C)cc(C)[nH]c1=O` the value was -6.18%.

Turning to `Fc1ccc(/C=N/n2c(COc3ccccc3)n[nH]c2=S)cc1`, the max response is -4.69%. For `CCn1cc(CN2CCC(C(=O)Nc3cccc(-c4cccc(Cl)c4)c3)CC2)c(C)n1` the value was -9.71%; for `S=c1[nH]c2ccccc2c2ccccc12`, 1.83%. Then `O=C(c1cc2c(s1)CCC2)N1CCN(c2ccccc2)CC1`, with 35.8% (active); and `CN(C(=O)CCN1C(=O)/C(=C/c2ccccc2F)SC1=S)C1CCS(=O)(=O)C1` (stereo not given), with 4.42%; and `CCN1CCC2(CCN(Cc3cn[nH]c3-c3ccc(OC)c(F)c3)C2)C1` (stereo not given), with -2.52%. Then `O=C(c1ccccc1)N1CCC(CC2CC(c3ccc(Cl)cc3)=NO2)(C(=O)NCC2CCCCC2)CC1` (stereo not given), with -1.39%; and `CC(=O)c1cccc(NC(=O)[C@@H](NC(N)=O)C(C)C)c1`, with -2.8%; and `CCOc1ccc(S(=O)(=O)N2CCC(c3ccccc3)CC2)cc1C(=O)O`, with -3.04%.

With `COCCCNC(=O)Cn1cc(C(=O)C2CC2)c2ccccc21`, the max response was -2.09%.

In the case of `Cc1cccc(NC(=O)C2CCCN(C(=O)NCc3ccccc3)C2)c1C` (stereo not given), the max response is 1.32%. For `Cc1ccc(N2C(=O)CC(Sc3ncn[nH]3)C2=O)cc1` (stereo not given) the value was -4.4%; for `Cc1cc(=O)oc2c3c(cc(OCC(=O)NCc4ccccn4)c12)OC(C)(C)CC3`, -2.86%. On to `Cc1c(Cl)cccc1NC(=S)NCC(O)c1ccccc1` (stereo not given), for which the max response was 7.6%. For `Cc1ccc(C(=O)/C=C/c2c(C)nn(-c3ccccc3)c2Cl)cc1` the value was 37.8% (active); for `O=c1c(-c2ccccc2)cnc2n1CCS2`, -4.67%.
